# PubChem BioAssay (NCATS)
# Several values for one entry are separate records, joined by “and”; a condition that tells them apart may be missing. Identical values can stand only once. Values without a mark were called inactive.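 Rule for the calls: active = compounds whose dose series gives a full or clear partial fitted curve of increased nuclear translocation; inconclusive = weak partial curve or effect only at the top dose; inactive = no dose-dependent translocation response.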
# Target: Glucocorticoid receptor (Homo sapiens) (UniProt P04150)
# Sequence (P04150 whole entry, looked up): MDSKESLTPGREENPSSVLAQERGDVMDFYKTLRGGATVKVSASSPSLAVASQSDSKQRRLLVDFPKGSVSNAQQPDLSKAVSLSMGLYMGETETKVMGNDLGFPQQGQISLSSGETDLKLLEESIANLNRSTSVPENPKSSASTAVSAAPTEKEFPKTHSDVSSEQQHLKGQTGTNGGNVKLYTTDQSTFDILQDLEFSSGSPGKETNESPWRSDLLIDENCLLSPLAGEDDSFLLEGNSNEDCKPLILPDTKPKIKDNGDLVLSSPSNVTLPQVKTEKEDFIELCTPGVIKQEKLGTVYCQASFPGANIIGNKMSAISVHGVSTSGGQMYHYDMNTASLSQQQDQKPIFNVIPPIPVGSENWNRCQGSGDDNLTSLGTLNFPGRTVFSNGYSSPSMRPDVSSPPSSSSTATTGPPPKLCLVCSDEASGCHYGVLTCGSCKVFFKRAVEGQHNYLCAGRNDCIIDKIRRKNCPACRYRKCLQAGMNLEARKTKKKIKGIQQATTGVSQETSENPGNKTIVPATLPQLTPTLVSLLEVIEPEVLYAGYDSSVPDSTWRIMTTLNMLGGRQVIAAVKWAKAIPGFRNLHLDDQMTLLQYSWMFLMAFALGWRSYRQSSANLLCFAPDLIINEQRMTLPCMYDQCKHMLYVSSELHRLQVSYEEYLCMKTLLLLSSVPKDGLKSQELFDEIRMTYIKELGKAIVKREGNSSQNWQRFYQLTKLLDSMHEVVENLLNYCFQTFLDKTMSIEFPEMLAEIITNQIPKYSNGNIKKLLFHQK
# Experiment: GR-GFP Redistribution (AID 450)
# Conditions: U2OS GR-GFP nuclear translocation, laser cytometry, 2 h
# Description: NIH Molecular Libraries Screening Centers Network [MLSCN]
# NIH Chemical Genomics Center [NCGC]
# The glucocorticoid receptor (GR) Redistribution assay (BioImage) enables the visualization of GR cytoplasmic to nuclear translocation by the use of a GR-GFP fusion. GR is normally cytosolic, however ligands such as dexamethasone, cause nuclear translocation where the protein binds to response elements and interacts with various co-factors to modulate transcription. Because both functional agonists and antagonists can induce nuclear translocation, this assay can detect ligands regardless of their effects on gene expression. GR-GFP expressing U20S cells were used here. Dexamethasone was the positive control for translocation and data normalization. Detection of nuclear translocation was performed in 1536-well plates using the Acumen laser scanning plate cytometer (TTP LabTech). Validation of this assay and a detailed protocol have been described.
# NCGC Assay Protocol Summary:
# GR-GFP U2OS cells were maintained in DMEM with Glutamax and high glucose, 1% v/v penicillin-streptomycin, and 0.5 mg/mL Geneticin. For cell culture, 10% […] fetal bovine serum (FBS) was used (Invitrogen #26140-079). For cell plating 10% dextran, charcoal-stripped FBS (Hyclone SH30068.03) was used. U2OS cells were trypsin treated, suspended in medium, and passed through a 40 um basket filter. The cells were seeded at 600 cells/5 uL/well into clear-bottom black sided 1536-well plates and incubated for approximately 20 hrs, 37degC, 5%, CO2 in a tissue culture incubator. Twenty-three nL of compound was delivered by pin tool and the plates were incubated as above for 2 hrs. The compounds were tested as a 7-point titration ranging from 46 uM to 0.6 nM. The cells were fixed using the Kalypsys Washer/Dispenser station. The fixing protocol involved aspiration of the cell media, addition of 6 uL/well of PBS, aspiration of PBS, addition of 5uL/well of 100% methanol, aspiration of methanol, and addition of 3 uL/well PBS with 1.5 uM propidium iodide (PI). The plates were read by the Acumen Explorer using a 1 x 8 um scan of the whole well area. PI fluorescence triggered the collection of PI and GFP signals. A nuclei population was defined by a 10 to 100 um width and depth filter that eliminated small and large fluorescent particles. Two subpopulations of nuclei were then defined by peak intensity of GFP fluorescence to obtain translocated and untranslocated objects. The number of translocated objects was used for data normalization.
# Keywords: NIH Roadmap, MLSCN, MLI, MLSMR, sOGT, qHTS, NCGC
# Potency is the fitted concentration of half-maximal effect.
row,SMILES,Potency
1,NC(=NCCc1ccc(I)cc1)SCCCc1cnc[nH]1,> 46 µM
2,CC(C)n1cnc2c(C(=O)N[C@H]3CN4CCC3CC4)cc(Cl)cc21,> 46 µM
3,Oc1ccc2c3c1O[C@H]1c4[nH]c5ccccc5c4C[C@]4(O)[C@H](C2)N(CC2CC2)CC[C@@]314,> 46 µM
4,N[C@H](CP(=O)(O)O)C(=O)O,> 46 µM
5,c1ccc2c3c([nH]c2c1)CNCC3,> 20.6 µM
6,Cl.Cl.Cl.Cl.Cl.Cl.N.N.N.N.NNNNN.NNNNN.O.O.[Ru].[Ru].[Ru],> 46 µM
7,C[C@](N)(CCP(=O)(O)O)C(=O)O,> 46 µM
8,CCCN1C[C@H](C)N([C@H](c2ccc(C(=O)N(CC)CC)cc2)c2cccc(OC)c2)C[C@H]1C,> 46 µM
9,C=CCN1CC[C@@]23c4c5ccc(O)c4O[C@H]2/C(=N\N=C2/CC[C@@]4(O)[C@H]6Cc7ccc(O)c8c7[C@@]4(CCN6CC=C)[C@@H]2O8)CC[C@]3(O)[C@@H]1C5,> 46 µM
10,c1cncc(C2=NCCC2)c1,> 20.6 µM
11,CCCN(CCC)[C@@H]1CCc2c(OC)cccc2[C@@H]1C,> 46 µM
12,CC(C)NC[C@H](O)c1ccc(N)c(C#N)c1,> 46 µM
13,CN1Cc2ccccc2[C@@H]2c3cccc4[nH]cc(c34)C[C@H]21,> 46 µM
14,CC1(C)N(O)C(c2ccc(C(=O)O)cc2)=[N+]([O-])C1(C)C,> 46 µM
15,CCNC(=O)[C@@H]1O[C@@H](n2cnc3c(N)ncnc32)[C@H](O)[C@H]1O,> 46 µM
16,CCCN[C@@H]1CCc2c(OC)cccc2[C@@H]1C,> 46 µM
17,NC(N)=NCCCCCCCCCCN=C(N)N,> 46 µM
18,N[C@@H](CCP(=O)(O)O)C(=O)O,> 46 µM
19,CC(C)(c1ccc(OC[C@@H]2CO2)cc1)c1ccc(OC[C@H]2CO2)cc1,> 46 µM
20,CN1CCN(c2ccc3ccccc3n2)CC1,> 46 µM

row,SMILES,Potency
1,CN[C@@H]1C[C@H](c2ccc(Cl)c(Cl)c2)c2ccccc21,> 46 µM
2,Cc1ccc(C[N+](C)(C)C)o1,> 46 µM
3,CCOC(OCC)P(=O)(O)CCCN,> 46 µM
4,C/C(=C\C=C/[C@@H](C)C(=O)O)[C@H]1CN[C@H](C(=O)O)[C@@H]1CC(=O)O,> 46 µM
5,C[C@@]1(CO)[C@H](O)CC[C@@]2(C)[C@H]1CC[C@H]1C[C@@H]3C[C@@]12CC[C@]3(O)CO,> 20.6 µM
6,CC(C)(C)c1o[nH]c(=O)c1C[C@H](N)C(=O)O,> 46 µM
7,Clc1ccc(COC(Cn2ccnc2)c2ccc(Cl)cc2Cl)c(Cl)c1 (stereo not given),> 20.6 µM
8,c1cncc([C@@H]2CCCCN2)c1,> 20.6 µM and > 46 µM
9,C/C(=C\[C@@H](N)C(=O)O)CP(=O)(O)O,> 46 µM
10,NC[C@H](CS(=O)(=O)O)c1ccc(Cl)cc1,> 46 µM
11,O=C(O)/C=C\CO,> 46 µM
12,CC1=C(O)C(=O)[C@H]2O[C@@H]2C1=O,> 46 µM
13,CC(C)(C)NC[C@@H](O)COc1cccc2[nH]c(C#N)cc12,> 46 µM
14,CNCCc1cnc[nH]1,> 46 µM
15,CCN1C[C@]2(COC(=O)c3ccccc3N3C(=O)C[C@H](C)C3=O)CC[C@H](OC)[C@@]34[C@@H]5C[C@H]6[C@H](OC)[C@H]5[C@](O)(C[C@@H]6OC)[C@@](O)([C@@H](OC)[C@@H]23)[C@@H]14,> 46 µM
16,C=C(C)[C@H]1CN[C@H](C(=O)O)[C@@H]1CC(=O)O,> 46 µM
17,NC[C@H](CC(=O)O)c1ccc(Cl)cc1,> 46 µM
18,CN(C(=O)Cc1ccc(Cl)c(Cl)c1)[C@@H](CN1CCCC1)c1cccc(OCC(=O)O)c1,> 46 µM
19,C[C@@H](C(=O)OC1C[C@H]2CC[C@@H](C1)N2C)c1ccc(Br)cc1 (stereo not given in full),> 46 µM
20,COc1cccc2c1cc([N+](=O)[O-])c1c(C(=O)O)cc3c(c12)OCO3,> 46 µM
